Activity calls are given as the source filed them. The calls were made as follows: active = hit-call score of the fitted dose curve at least 0.9, where 1 is the maximum; inactive = score below 0.9.
Experiments:
[1] = read-out: Cyclin D1 (CCND1), CCND1 (gene 595); assay: LTEA_HepaRG_CCND1: Life Technologies and Expression Analysis (LTEA) Assay for Cyclin D1 (CCND1) using HepaRG (AID 2283451); conditions: mRNA level, 48 h; actives raise or lower the signal
In short: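 HepaRG plated 48 h, medium switched to serum-free induction medium, chemicals added in duplicate (top 100 uM, half-log steps, 0.5% DMSO) for 48 h, cells lysed, RNA measured by TaqMan qRT-PCR.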

[2] = read-out: catalase (CAT), CAT (gene 847); assay: LTEA_HepaRG_CAT: Life Technologies and Expression Analysis (LTEA) Assay for catalase (CAT) using HepaRG (AID 2283452); conditions: mRNA level, 48 h; actives raise or lower the signal
In short: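 Expression of CAT was quantified by TaqMan qRT-PCR with ACTB/GAPDH/POLR2A normalization after 48 h chemical exposure of HepaRG. Eight-point half-log series, top 100 uM, in 0.5% DMSO; gain or loss fitted against vehicle.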

[3] = read-out: flavin-containing dimethylaniline monooxygenases 3 (FMO3), FMO3 (gene 2328); assay: LTEA_HepaRG_FMO3: Life Technologies and Expression Analysis (LTEA) Assay for flavin-containing dimethylaniline monooxygenases 3 (FMO3) using HepaRG (AID 2283453); conditions: mRNA level, 48 h; actives raise or lower the signal
In short: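 HepaRG, 48 h exposure, 8-pt half-log series from 100 uM, 0.5% DMSO vehicle, duplicates; FMO3 transcript by Fluidigm TaqMan qRT-PCR, housekeeping-normalized; gain/loss fit vs DMSO.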

[4] = read-out: Cytochrome P450 (CYP1A1), CYP1A1 (gene 1543); assay: LTEA_HepaRG_CYP1A1: Life Technologies and Expression Analysis (LTEA) Assay for Cytochrome P450 (CYP1A1) using HepaRG (AID 2283454); conditions: mRNA level, 48 h; actives raise or lower the signal
In short: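 HepaRG, 48 h post-plating switched to serum-free induction medium; 8-pt conc-response (top 100 uM, half-log, 0.5% DMSO), duplicates, 48 h. Lysis in RLT, TaqMan qRT-PCR for CYP1A1; gain or loss vs DMSO.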

[5] = read-out: CFLAR gene, CFLAR (gene 8837); assay: LTEA_HepaRG_CFLAR: Life Technologies and Expression Analysis (LTEA) Assay for CFLAR gene using HepaRG (AID 2283455); conditions: mRNA level, 48 h; actives raise or lower the signal
In short: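 HepaRG, 48 h exposure, 8-pt conc-response (100 uM top, half-log), 0.5% DMSO vehicle, duplicates. CFLAR expression by qRT-PCR; ACTB/GAPDH/POLR2A normalization; gain or loss fit vs DMSO baseline.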

[6] = read-out: Forkhead box O1 (FOXO1), FOXO1 (gene 2308); assay: LTEA_HepaRG_FOXO1: Life Technologies and Expression Analysis (LTEA) Assay for Forkhead box O1 (FOXO1) using HepaRG (AID 2283456); conditions: mRNA level, 48 h; actives raise or lower the signal
In short: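 Readout is FOXO1 transcript level by multiplexed qRT-PCR against three housekeeping genes, curve-fitted in both directions relative to 0.5% DMSO vehicle. Human HepaRG cultures received chemicals for 48 h, up to 100 uM in half-log steps.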

[7] = read-out: growth arrest and DNA damage 45 (GADD45A), GADD45A (gene 1647); assay: LTEA_HepaRG_GADD45A: Life Technologies and Expression Analysis (LTEA) Assay for growth arrest and DNA damage 45 (GADD45A) using HepaRG (AID 2283458); conditions: mRNA level, 48 h; actives raise or lower the signal
In short: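 Differentiated HepaRG cells were exposed in duplicate for 48 h in serum-free induction medium to 8-point half-log concentrations up to 100 uM in 0.5% DMSO. GADD45A mRNA was measured by TaqMan qRT-PCR, normalized to ACTB, GAPDH and POLR2A, with bidirectional fitting versus DMSO.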

[8] = read-out: Forkhead box O3 (FOXO3), FOXO3 (gene 2309); assay: LTEA_HepaRG_FOXO3: Life Technologies and Expression Analysis (LTEA) Assay for Forkhead box O3 (FOXO3) using HepaRG (AID 2283459); conditions: mRNA level, 48 h; actives raise or lower the signal
In short: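 HepaRG, 48 h post-dose; 8 conc., half-log from 100 uM, 0.5% DMSO, duplicates; serum-free induction medium. Readout: FOXO3 mRNA, TaqMan qRT-PCR, housekeeping-normalized. Bidirectional curve fit vs DMSO baseline.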

[9] = read-out: ABC Transporter (ABCB1), ABCB1 (gene 5243); assay: LTEA_HepaRG_ABCB1: Life Technologies and Expression Analysis (LTEA) Assay for ABC Transporter (ABCB1) using HepaRG (AID 2283460); conditions: mRNA level, 48 h; actives raise or lower the signal
In short: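 Expression of ABCB1 was quantified by qRT-PCR against three housekeeping genes after human HepaRG cultures received test chemicals for 48 hours. Concentrations spanned eight half-log steps topping at 100 uM in 0.5% DMSO; gain or loss of signal was fitted relative to vehicle.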

[10] = read-out: growth arrest and DNA damage 45 (GADD45B), GADD45B (gene 4616); assay: LTEA_HepaRG_GADD45B: Life Technologies and Expression Analysis (LTEA) Assay for growth arrest and DNA damage 45 (GADD45B) using HepaRG (AID 2283461); conditions: mRNA level, 48 h; actives raise or lower the signal
In short: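 HepaRG, ~100,000 cells/well, 48 h plating; serum-free induction medium; cpd 100 uM top, half-log x8, 0.5% DMSO, duplicate, 48 h; lysis in RLT, RNA isolation, qRT-PCR; norm ACTB/GAPDH/POLR2A; bidirectional fit vs DMSO.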

[11] = read-out: ABC Transporter (ABCC3), ABCC3 (gene 8714); assay: LTEA_HepaRG_ABCC3: Life Technologies and Expression Analysis (LTEA) Assay for ABC Transporter (ABCC3) using HepaRG (AID 2283462); conditions: mRNA level, 48 h; actives raise or lower the signal
In short: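 Human HepaRG, 48 h dosing, 8-pt half-log series from 100 uM, 0.5% DMSO vehicle, duplicates. ABCC3 mRNA by TaqMan qRT-PCR, housekeeping-normalized; bidirectional curve fit vs DMSO.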

[12] = read-out: ABC Transporter (ABCB11), ABCB11 (gene 8647); assay: LTEA_HepaRG_ABCB11: Life Technologies and Expression Analysis (LTEA) Assay for ABC Transporter (ABCB11) using HepaRG (AID 2283463); conditions: mRNA level, 48 h; actives raise or lower the signal
In short: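 ABCB11 transcript levels are read by Fluidigm TaqMan qRT-PCR after 48 h chemical treatment of human HepaRG cells. Concentrations span 100 uM downward in half-log steps with 0.5% DMSO; gain or loss is fitted against DMSO controls.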

[13] = read-out: ABC Transporter (ABCC2), ABCC2 (gene 1244); assay: LTEA_HepaRG_ABCC2: Life Technologies and Expression Analysis (LTEA) Assay for ABC Transporter (ABCC2) using HepaRG (AID 2283464); conditions: mRNA level, 48 h; actives raise or lower the signal
In short: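 HepaRG, 48 h post-plating; serum-free induction medium; cpd 8-pt, 100 uM top, half-log, 0.5% DMSO, duplicate, 48 h. Readout: ABCC2 mRNA by qRT-PCR, norm. ACTB/GAPDH/POLR2A. Bidirectional fit vs DMSO baseline.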

[14] = read-out: Broad substrate specificity ATP-binding cassette transporter ABCG2 (Homo sapiens) (UniProt Q9UNQ0); assay: LTEA_HepaRG_ABCG2: Life Technologies and Expression Analysis (LTEA) Assay for ABC Transporter (ABCG2) using HepaRG (AID 2283465); conditions: mRNA level, 48 h; actives raise or lower the signal
In short: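 Read-out is ABCG2 mRNA induction or loss quantified by qRT-PCR after 48 h chemical treatment of human HepaRG cells, normalized to three housekeeping genes. Concentrations reached 100 uM top in half-log steps; fitting was bidirectional against 0.5% DMSO.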

[15] = read-out: ATP-citrate lyase (ACLY), ACLY (gene 47); assay: LTEA_HepaRG_ACLY: Life Technologies and Expression Analysis (LTEA) Assay for ATP-citrate lyase (ACLY) using HepaRG (AID 2283466); conditions: mRNA level, 48 h; actives raise or lower the signal
In short: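 HepaRG, 48 h exposure, 8-pt half-log dilutions (top 100 uM), 0.5% DMSO. Readout: ACLY mRNA, TaqMan qRT-PCR, housekeeping-normalized (ACTB/GAPDH/POLR2A). Bidirectional curve fit vs DMSO.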

[16] = read-out: Peroxisomal acyl-coenzyme A oxidase 1 (ACOX1) gene, ACOX1 (gene 51); assay: LTEA_HepaRG_ACOX1: Life Technologies and Expression Analysis (LTEA) Assay for Peroxisomal acyl-coenzyme A oxidase 1 (ACOX1) gene using HepaRG (AID 2283467); conditions: mRNA level, 48 h; actives raise or lower the signal
In short: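 Measured by qRT-PCR against three housekeeping genes: ACOX1 transcript change in human HepaRG cells after 48 h dosing. Concentrations ran up to 100 uM in half-log steps. Curves were fitted bidirectionally relative to 0.5% DMSO.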

[17] = read-out: Alkaline Phosphatase, Placental (ALPP) gene, ALPP (gene 250); assay: LTEA_HepaRG_ALPP: Life Technologies and Expression Analysis (LTEA) Assay for Alkaline Phosphatase, Placental (ALPP) gene using HepaRG (AID 2283468); conditions: mRNA level, 48 h; actives raise or lower the signal
In short: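 HepaRG, 48 h plating then 48 h dosing, serum-free induction medium, 0.5% DMSO. 8 conc, half-log, max 100 uM, duplicates. Endpoint: ALPP transcript by qRT-PCR, housekeeping-normalized; gain or loss fitted vs DMSO.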

[18] = read-out: Bcl-2 (BAD) gene, BAD (gene 572); assay: LTEA_HepaRG_BAD: Life Technologies and Expression Analysis (LTEA) Assay for Bcl-2 (BAD) gene using HepaRG (AID 2283469); conditions: mRNA level, 48 h; actives raise or lower the signal
In short: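 BAD transcript change, measured by qRT-PCR against three housekeeping genes and fitted in both directions relative to 0.5% DMSO, after 48 h chemical treatment of human HepaRG liver cells at concentrations up to 100 uM.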

[19] = read-out: Bcl-2 (BAX) gene, BAX (gene 581); assay: LTEA_HepaRG_BAX: Life Technologies and Expression Analysis (LTEA) Assay for Bcl-2 (BAX) gene using HepaRG (AID 2283470); conditions: mRNA level, 48 h; actives raise or lower the signal
In short: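 Differentiated human HepaRG cells, plated 48 h then switched to serum-free induction medium, were exposed 48 h to 8 half-log concentrations up to 100 uM in 0.5% DMSO; BAX mRNA measured by qRT-PCR, normalized to ACTB, GAPDH, POLR2A.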

[20] = CEETOX_H295R_TESTO: CeeTox H295R High-throughput Steroidogenesis Assay for Testosterone (TESTO) (AID 2283457); conditions: actives raise or lower the signal
In short: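 H295R, passage ≤10, 48 h dosing; media extracted with MTBE → HPLC-MS/MS for testosterone; 7-pt standard curve sets LLOQ/ULOQ; bidirectional fit vs DMSO; MTT viability same wells.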

Measured: AC50

Sequence of Broad substrate specificity ATP-binding cassette transporter ABCG2 (Homo sapiens) (Q9UNQ0 whole entry, looked up): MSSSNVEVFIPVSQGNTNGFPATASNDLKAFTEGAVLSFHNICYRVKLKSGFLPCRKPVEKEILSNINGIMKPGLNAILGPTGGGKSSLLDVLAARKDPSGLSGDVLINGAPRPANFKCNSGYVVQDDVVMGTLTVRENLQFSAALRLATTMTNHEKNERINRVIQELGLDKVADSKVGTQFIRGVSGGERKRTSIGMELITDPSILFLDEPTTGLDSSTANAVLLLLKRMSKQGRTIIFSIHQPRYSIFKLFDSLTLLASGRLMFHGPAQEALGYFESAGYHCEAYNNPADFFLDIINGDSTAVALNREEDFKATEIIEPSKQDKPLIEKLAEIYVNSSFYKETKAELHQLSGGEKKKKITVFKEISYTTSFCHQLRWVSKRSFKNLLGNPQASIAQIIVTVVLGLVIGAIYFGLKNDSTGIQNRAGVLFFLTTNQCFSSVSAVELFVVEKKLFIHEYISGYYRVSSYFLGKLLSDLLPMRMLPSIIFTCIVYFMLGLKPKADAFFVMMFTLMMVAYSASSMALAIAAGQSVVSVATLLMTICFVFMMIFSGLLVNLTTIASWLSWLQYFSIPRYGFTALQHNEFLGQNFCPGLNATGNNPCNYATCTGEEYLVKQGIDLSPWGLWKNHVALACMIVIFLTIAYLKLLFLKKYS

O=C(Nc1ccccc1-c1ccc(Cl)cc1)c1cccnc1Cl
active: [4] 52.5 µM | [12] 0.921 µM
not listed: [20]
inactive: all other assays above

CS(=O)(=O)c1ccc(C(=O)C2C(=O)CCCC2=O)c([N+](=O)[O-])c1
active: [4] 19.1 µM
not listed: [11] | [20]
inactive: all other assays above

COC(=O)NC(=S)Nc1ccccc1NC(=S)NC(=O)OC
active: [4] 39.2 µM | [9] 17.4 µM | [13] 35.4 µM
not listed: [8] | [11] | [20]
inactive: all other assays above

Nc1c(Cl)c(F)nc(OCC(=O)O)c1Cl
not listed: [8] | [11] | [20]
inactive: all other assays above

CC(C)Nc1nc(Cl)nc(NC(C)C)n1
active: [2] 16.8 µM | [4] 41.2 µM | [9] 19.8 µM | [12] 73.3 µM | [13] 9.77 µM
not listed: [8] | [11] | [20]
inactive: all other assays above

COCc1cnc(C2=NC(C)(C(C)C)C(=O)N2)c(C(=O)O)c1 (centres undefined)
active: [4] 65.5 µM
not listed: [7] | [8]
inactive: all other assays above

Cc1ccc(N=CN(C)C=Nc2ccc(C)cc2C)c(C)c1
active: [4] 41.2 µM
not listed: [8] | [20]
inactive: all other assays above

Source: PubChem BioAssay (EPA / NIEHS)
